# KKLEB cytotox: counter-screen for CF NF-kB inhibitors: cytotoxicity; KKLEB CF airway cells viability, ATPlite luminescence, overnight; stronger effect = lower value; cells stimulated with P. aeruginosa culture filtrate; actives 0.36% (n = 360,000); activity change (cytotoxicity), % at 5 µM;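 active = corrected activity change at or below -50% at 5 µM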
# LGR2 inh: Drosophila LGR2 receptor signaling inhibition | inhibition, % at 9.99 µM | HEK293 LGR2, CRE-luciferase, bursicon-stimulated, 4 h | actives 0.35% (n = 380,000);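 active = drop in luminescence signal, shown as inhibition above about 50% in the replicate tests, limit read from the data, passing the limit was not always enough; inconclusive = probably only some replicates passing the limit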;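 also: agonist challenge used bursicon conditioned medium at about half maximal strength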
# EWS-Fli block: inhibitors of EWS/Fli oncoprotein transcriptional activity; A673 NR0B1-luciferase reporter, viability-normalised; inhibition, % at 12.6 µM; actives 0.67% (n = 350,000);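 active = mean inhibition of at least 50% after viability correction, with every replicate also passing that limit; inconclusive = mean reaches 50% but only one of two replicates passes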;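 also: firefly luciferase signal divided by Alamar Blue viability fluorescence both relative to DMSO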
# PAX8 inh HTS: lowers PAX8-driven luciferase in RMG-I cells | AID 652154 | actives 1.2% (n = 360,000) | RMG-I TPO-luciferase reporter, SteadyGlo, 24 h | inhibition, % at 12.6 µM;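 active = mean replicate inhibition at least 60% with every replicate also reaching 60%; inconclusive = only one of the two criteria is met; inactive = mean below 60% and not all replicates reaching 60%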;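 also: luciferase light reporting Pax8 driven TPO promoter activity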
# Shn3 inh set2: reduces Shn3 3'UTR luciferase signal in osteoblasts; Clone20 osteoblast Shn3 3'UTR firefly luciferase, 24 h; actives 0.52% (n = 360,000); inhibition, % at 12.5 µM;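 active = mean inhibition of at least 75% with every replicate also reaching 75%; inconclusive = mean inhibition at least 75% but some replicate below; inactive = mean inhibition below 75%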
# CF NFkB block: inhibitors of cystic fibrosis induced NF-kB | KKLEB NF-kB-GFP reporter, PAF-induced, GFP fluorescence overnight | inhibition, % at 5 µM | actives 0.86% (n = 360,000);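 active = at least 50% inhibition at 5 µM, scaled per plate between neutral and stimulator controls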;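 also: PAF is a Pseudomonas aeruginosa culture filtrate used as stimulus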
# A number is an active result; . = inactive; ? = inconclusive; / = no result shown. In the library only some 2% were active in any assay of this set; here they are far more common.
SMILES,KKLEB cytotox,LGR2 inh,EWS-Fli block,PAX8 inh HTS,Shn3 inh set2,CF NFkB block
Cc1cccc(S(=O)(=O)N2CC[C@H]3[C@@H](CO)N(C)c4ccc(-c5ccc(C#N)cc5)cc4[C@H]32)c1,/,.,.,.,/,/
COc1ccccc1NC(=O)c1oc2ccccc2c1NC(=O)c1cc(OC)c(OC)c(OC)c1,-58,.,60,/,.,56
Cc1ccc(S(=O)(=O)Nc2ccc3c(c2)C(=O)N([C@H](C)CO)C[C@H](C)[C@@H](CN(C)C(=O)Nc2ccc(F)cc2)OCCCC[C@H](C)O3)cc1,/,.,.,.,/,/
CC(=O)Cn1ncc(Br)c(Br)c1=O,-83,106,.,84,97,96
C[C@H]1CN([C@@H](C)CO)C(=O)Cc2cc(NC(=O)Nc3ccccc3)ccc2O[C@H]1CN(C)CC1CCCCC1,/,.,.,.,/,/
COCCOC(=O)N1C(=O)[C@@]2(c3ccccc31)[C@H](C(=O)N1CCc3cc(OC)c(OC)cc3C1)[C@H]1C(=O)O[C@H](c3ccccc3)[C@H](c3ccccc3)N1[C@@H]2c1ccc(O)cc1,/,/,.,.,/,/
CC(C)(C)OC(=O)NCc1ccc(NC(=O)c2nc[nH]c2C(=O)NCCNC(=O)c2[nH]cnc2C(=O)Nc2ccc(CNC(=O)OC(C)(C)C)cc2)cc1,.,/,/,/,.,72.3
C[C@@H]1CCCCO[C@@H](CN(C)C(=O)C2CCCCC2)[C@H](C)CN([C@@H](C)CO)C(=O)c2cc(N(C)C)ccc2O1,/,.,.,.,/,/
CO[C@H]1CN(C)C(=O)c2cc(NS(=O)(=O)c3ccc(C)cc3)ccc2OC[C@@H](C)N(C(=O)NC(C)C)C[C@@H]1C,/,.,.,/,/,/
COc1cc(C2CC(c3cccs3)=NN2C(=O)CCl)ccc1OC(F)F (stereo unspecified),-88,.,61,.,.,104
Cc1ccc(S(=O)(=O)Nc2ccc3c(c2)C(=O)N([C@@H](C)CO)C[C@@H](C)[C@@H](CN(C)S(=O)(=O)c2ccc(F)cc2)OCCCC[C@@H](C)O3)cc1,/,.,.,68,/,/
CO[C@@H]1CN(C)C(=O)c2cc(NC(=O)Nc3ccc(Cl)c(Cl)c3)ccc2OC[C@H](C)NC[C@@H]1C,/,.,.,.,/,/
COc1cc(OC)c2c(-c3cccc(-c4ccc(N(C)C)cc4)c3)cc(=O)oc2c1,.,.,?,76.9,.,.
CC(C)N(C(=O)Nc1ccc2nsnc2c1)C(C)C,/,82.2,.,.,/,/
COc1ccc(S(=O)(=O)N(C)C[C@@H]2OCCCC[C@@H](C)Oc3ccc(NS(=O)(=O)c4ccc(Cl)cc4)cc3C(=O)N([C@@H](C)CO)C[C@H]2C)cc1,/,.,.,66,/,/
Cc1ccc(C(=O)C2C(=O)C3CCC2C3)cc1 (stereo unspecified),.,63,.,.,.,.
O=C1OC(c2cc(Br)c(O)c(Br)c2)c2ccccc21 (stereo unspecified),.,.,.,.,.,.
COc1cc(/C=N/Nc2nc(Nc3ccc(C)cc3)nc(-n3nc(C)cc3C)n2)cc(OC)c1OC,.,/,/,89,.,.
S=C(NCc1ccccc1)C(=S)NCc1ccccc1,.,.,.,/,.,.
COCC#Cc1cnc2c(c1)C(=O)N([C@@H](C)CO)C[C@H](C)[C@H](CN(C)C(=O)Nc1cccc(F)c1)O2,/,.,.,/,/,/
Cc1ccccc1-c1ccc2c(c1)O[C@H](CN(C)C(=O)c1ccccn1)[C@@H](C)CN([C@H](C)CO)S2(=O)=O,/,.,.,.,/,/
Cc1ccc(-c2ccc3c(c2)O[C@@H](CN(C)Cc2ccccn2)[C@H](C)CN([C@H](C)CO)S3(=O)=O)cc1,/,.,65,/,/,/
CC(C)NC(=O)N[C@@H]1C=C[C@H](CC(=O)NCCCN(C)C)O[C@H]1CO,/,.,.,.,/,/
C[C@@H]1CCCCO[C@H](CN(C)Cc2ccc(C(F)(F)F)cc2)[C@H](C)CN([C@H](C)CO)C(=O)c2cc(NC(=O)c3ccccc3)ccc2O1,/,.,.,99.2,/,/
CO[C@H]1CC[C@H]2CCN(C)C(=O)[C@H](C)[C@H](OC)CN(C)C(=O)c3cc(C#N)ccc3OC[C@H]1O2,/,.,.,.,/,/
SMILES,KKLEB cytotox,LGR2 inh,EWS-Fli block,PAX8 inh HTS,Shn3 inh set2,CF NFkB block
COc1ccc(-c2cccc(-c3cc(=O)oc4cc(OC)c(OC)c(OC)c34)c2)cc1,.,.,.,.,.,.
C[C@H]1CCCCO[C@H](CN(C)C(=O)Nc2ccc(C(F)(F)F)cc2)[C@@H](C)CN([C@@H](C)CO)C(=O)c2cc(NS(=O)(=O)c3cccs3)ccc2O1,/,.,.,78.6,/,/
COc1ccc([Si](C)(C)[C@H]2[C@H](CCO)O[C@@]3(C(=O)N4c5c(cc(OC)cc53)C(C)=CC4(C)C)[C@@H]2C)cc1,/,/,.,102,/,/
C[C@@H]1CN([C@H](C)CO)C(=O)c2cc(NS(=O)(=O)c3ccccc3)ccc2O[C@H]1CN(C)C,/,.,/,.,/,/
Cc1ccc(S(=O)(=O)N[C@H]2C=C[C@@H](CC(=O)NCCN3CCCCC3)O[C@H]2CO)cc1,/,.,.,.,/,/
Cc1ccc2nc(-c3ccc(NC(=S)NC(=O)CC(C)C)cc3)sc2c1,.,/,/,.,.,.
COc1cc(/C=C2\CC(C(C)(C)C)C/C(=C\c3cc(OC)c(OC)c(OC)c3)C2=O)cc(OC)c1OC (stereo unspecified),.,.,82.3,.,?,.
COc1cc(OC)c2c(-c3cccc(-c4cccc(C)c4)c3)cc(=O)oc2c1,.,.,53.7,.,.,.
O=C(c1ccco1)N1CCN(c2ccc(Cl)cc2)CC1,.,/,/,.,.,.
C[C@H]1CN([C@@H](C)CO)C(=O)c2cc(-c3cccc(F)c3)cnc2O[C@@H]1CN(C)CC1CCOCC1,/,.,.,.,/,/
COc1ccc(S(=O)(=O)Nc2ccc3c(c2)C(=O)N([C@H](C)CO)C[C@H](C)[C@H](CN(C)S(=O)(=O)c2ccc(F)cc2)OCCCC[C@@H](C)O3)cc1,/,?,.,.,/,/
C[C@@H](NCCc1ccc(O)cc1)[C@@H](O)c1ccc(O)cc1,.,.,.,.,.,.
c1ccc(COc2ccc(OCCN3CCCCC3)cc2)cc1,.,.,.,99,.,.
CN(C)c1ccc(/C=C/c2nc3ccccc3s2)cc1,-83,/,/,/,.,.
O=S(=O)(c1cccc(F)c1)N1CC[C@@H]2[C@@H](CO)Nc3ccc(Br)cc3[C@@H]21,/,.,.,.,/,/
Cc1ccc(S(=O)(=O)Nc2ccc3c(c2)CC(=O)N([C@@H](C)CO)C[C@@H](C)[C@H](CN(C)Cc2ccc(C(F)(F)F)cc2)O3)cc1,/,.,.,63,/,/
COc1cccc(NC(=O)C[C@H]2CC[C@@H]3[C@H](COc4ccc(NC(=O)c5ccccc5F)cc4C(=O)N3C)O2)c1,/,.,.,.,/,/
C[C@@H]1CCCCO[C@@H](CN(C)C(=O)NC2CCCCC2)[C@@H](C)CN([C@H](C)CO)C(=O)c2cc(NS(=O)(=O)c3ccc(Cl)cc3)ccc2O1,/,.,.,.,/,/

# Source: PubChem (several laboratories)
